Only some compounds are listed: those with a hit (about 3.7% of all), similar ones and a draw of the others.
Anthrax LF inh2 = anthrax lethal factor protease inhibition. inhibition, % at 10 µM. AID 588501. multiplex microsphere protease cleavage assay, LF. hit rate 0.12% among 360,000. P15917
BoNT-A LC inh2 = blocks Botulinum neurotoxin A light chain protease; hit rate 0.17% among 360,000; inhibition, % at 10 µM; multiplex microsphere protease substrate cleavage, flow cytometry
MazF activator = activators of E. coli MazEF toxin-antitoxin RNase; hit rate 0.32% among 350,000; P0AE70; FAM/BHQ RNA-DNA oligo cleavage fluorescence, 5 h; activation, % at 20 µM; in the data active = activation above about 50%
Autofluor counter = compound fluorescence in toxin protease inhibitor counterscreen | compound autofluorescence counterscreen, microsphere flow cytometry; stronger effect = higher value | fluorescence intensity (test concentration not listed) | hit rate 3.1% among 360,000 | AID 624483; in the data active = fluorescence intensity above about 16000; inconclusive = no clear call, values can overlap the other calls
BoNT-F LC inh = BoNT F light chain protease inhibition. Multiplex microsphere protease cleavage assay, flow cytometry. inhibition, % at 10 µM. hit rate 0.22% among 360,000. AID 588497; in the data active = inhibition above about 35%, passing the limit was not always enough; inconclusive = no clear call, values can overlap the other calls
Numbers stand for hits; n = inactive; u = inconclusive; x = no result shown; + = active, no number. Cut-off read from the data, not from the text of the source, unless noted: active = inhibition above about 30%; inconclusive = no clear call, values can overlap the other calls; inactive = below that.

SMILES | Anthrax LF inh2 | BoNT-A LC inh2 | MazF activator | Autofluor counter | BoNT-F LC inh
CCN(CC)c1ccc(/C=C2/C(=O)c3ccc(C(=O)O)cc3C2=O)cc1 | n | n | 74.4 | n | n
O=C(O)c1cc(Cl)ccc1NC(=O)C1CCCO1 (centres undefined) | n | n | n | n | n
CCOC(=O)c1ccc(NS(=O)(=O)c2cc(-c3nnnn3CC)ccc2OC)cc1 | n | u | n | 19076 | n
CCOC(=O)CSc1nc2c(sc(=S)n2-c2ccc(OCC)cc2)c(=O)[nH]1 | n | n | n | n | n
CC(C)CN1C(=O)NC(NC(=O)c2cccs2)(C(F)(F)F)C1=O (centres undefined) | n | u | n | 21985 | n
CC1=C(C(=O)OCCOc2ccccc2)C(c2ccsc2)NC(=O)N1C (centres undefined) | n | n | n | n | n
CC(=O)Cc1nsc(NC(=O)c2ccccc2Cl)n1 | n | n | n | n | n
CNc1ccc(Br)cc(C(=O)/C=C/c2ccc3c(c2)OCO3)c1=O | n | n | n | n | n
CCN(Cc1ccccc1)Cc1cccc([N+](=O)[O-])c1 | n | n | n | n | n
CCc1c(O)nc(SCC(N)=O)n(-c2ccccc2F)c1=O | n | n | n | n | n
CN(c1ccc([N+](=O)[O-])cc1C(=O)Nc1ccccc1)C1CCCCC1 | n | n | n | 21198 | n
Clc1ccc(/C=C/c2nc3ccccc3[nH]2)cc1 | n | n | 67 | u | n
COc1cccc(NC(=O)CN(C)C(=O)c2cccc(S(=O)(=O)Nc3ccccc3OC)c2)c1 | n | n | n | n | n
c1ccc2[nH]c(CSc3nccs3)nc2c1 | u | n | n | u | n
COc1ccc(C(=O)N/C(=C\c2cn(S(=O)(=O)N(C)C)c3ccccc23)C(=O)N2CCN(C)CC2)cc1OC | n | n | n | n | n
COC(=O)Nc1ccc(S(=O)(=O)NCCO)cc1 | n | n | n | 18225 | n
COc1ccc(C(=O)C[n+]2cc(Br)cc3ccccc32)cc1[N+](=O)[O-] | n | 116.5 | n | n | 51.6
O=C(CCl)Nc1ccc(Oc2cnc3ccccc3n2)cc1 | n | n | n | 21837 | n
CCc1ccc(C(=O)NNC(=O)CCc2nc3ccccc3c(=O)[nH]2)cc1 | n | n | n | n | n
O=C(N/N=C/c1cccc(O)c1)c1ccc(NC(=O)C2CCCCC2)cc1 | n | n | n | n | n
CCCN1C(=O)c2cccc3c(N4CCCCC4)ccc(c23)C1=O | n | 32 | n | n | n
Cc1c(Cl)cccc1NC(=S)N(Cc1cccnc1)Cc1ccccc1Cl | n | n | n | n | n
Cn1c(=O)c2c(nc(Sc3ncccn3)n2Cc2ccccc2Cl)n(C)c1=O | n | n | n | 18229 | n
COC(=O)c1nc(NC(=O)c2ccccc2Cl)n[nH]1 | n | n | n | 22352 | n
CCCCC(=O)Nc1ncc([N+](=O)[O-])s1 | n | n | n | n | n
SMILES | Anthrax LF inh2 | BoNT-A LC inh2 | MazF activator | Autofluor counter | BoNT-F LC inh
CC(C)C[C@H]1CN=C(Nc2ccccc2)N1CC1CCCCCC1 | n | n | n | n | n
CC(=O)Nc1ccc(S(=O)(=O)N2CCN(S(=O)(=O)c3ccc(NC(C)=O)cc3)CC2)cc1 | n | n | n | n | n
CN1CCN(S(=O)(=O)c2ccc(NC(=O)Cc3cccs3)cc2)CC1 | n | n | n | 19616 | n
CN(C)C(=O)CCc1ccc2c3c([nH]c2c1)[C@]1(CCC2CCCC2)[C@@H](C(=O)N2CCOCC2)C[C@H](CC(=O)NC(C)(C)C)C(=O)N1CC3 | n | n | 59 | n | n
O=C(COC(=O)COc1ccccc1[N+](=O)[O-])NC1CCCCC1 | n | n | n | n | n
CCOC(=O)C1=C(CCc2ccccc2)NC(=O)NC1c1ccc(Br)cc1 (centres undefined) | n | n | n | n | n
Cc1c(O[C@@H]2O[C@H](CO)[C@@H](O)[C@H](O)[C@H]2O)ccc2c1oc(=O)c1ccccc12 | n | n | n | n | 35
CCOC(=O)COc1ccc(S(=O)(=O)Nc2cccc(SC)c2)cc1 | n | n | n | 21447 | n
Cn1c(C(=O)NCCN2CCOCC2)cc2sccc21 | n | n | n | n | n
C=CCc1cc(C=O)cc(OC)c1OCc1c(Cl)cccc1Cl | n | u | n | 24171 | n
CC(C)(C)c1ccc(Cn2nnc3c(=O)[nH]c(C4CCN(C(=O)Cc5cccs5)CC4)nc32)cc1 | n | n | n | 20958 | n
CCCCCc1nnc(N)s1 | n | n | n | 16328 | n
Cc1cc(C)c2c(=O)n(-c3ccccc3)[nH]c2n1 | n | n | n | n | n
CCOc1ccc(N/C=C/C(=O)c2ccc(OC)c(OC)c2)cc1 | n | n | n | n | n
COc1ccc(N2CCN(C(=O)Cc3ccc(OC)c(OC)c3)CC2)cc1 | n | n | n | n | u
COc1cccc2c3c(c(C)nc12)CCN3c1ccccc1 | n | n | n | n | n
CCn1c(=O)cc(SCC(=O)NCc2ccc(C)cc2)c2ccccc21 | n | n | n | n | n
Cc1ccc(S(=O)(=O)CC(C)N2CCOCC2)c(S(=O)(=O)CC(C)N2CCOCC2)c1 (centres undefined) | n | n | n | 23181 | n
O=C1c2cc(Br)ccc2OC2C=CC=CC12 (centres undefined) | n | n | n | n | n
O=C(Nc1c(-c2ccccc2)[nH][nH]c1=O)c1ccc(Br)cc1 | n | n | x | n | n
O=C(NCc1ccc(Cl)cc1)c1cc(-c2cccs2)on1 | n | n | n | 16902 | n
S=C(NCCc1ccccc1)N1Cc2cc(N3CCCCC3)ccc2-n2nncc2C1 | n | n | x | 32547 | 70
O=C(CCn1nc(-c2ccc(Cl)cc2)ccc1=O)N1CCN(c2ccccc2)CC1 | n | n | n | n | n
CCOc1ccccc1Nc1nc(N)nc(CSc2nncn2C)n1 | n | n | n | 23051 | n
O=C(COC(=O)c1ccc(O)cc1)Nc1cc(S(=O)(=O)N2CCOCC2)ccc1Cl | x | x | n | x | x
SMILES | Anthrax LF inh2 | BoNT-A LC inh2 | MazF activator | Autofluor counter | BoNT-F LC inh
Cc1cccn2c(=O)c3cc(C(=O)NCCN4CCOCC4)c(=N)n(CCN4CCOCC4)c3nc12 | n | n | n | n | n
N#Cc1ccccc1/C=N/Nc1nc(-c2ccccc2)c2cc(Cl)ccc2n1 | n | n | n | n | n
Cc1ccc(-c2nnn(CC(=O)N(c3ccccc3)C(C(=O)NCC3CCCO3)c3ccc(Cl)cc3)n2)cc1 (centres undefined) | n | n | n | n | n
COC(=O)c1sccc1NC(=O)c1c(C)noc1C | n | n | n | 23485 | n
CCOC(=O)CSc1nnc(CSc2nc3sc4c(c3c(=O)[nH]2)CCC4)n1-c1ccccc1 | n | n | n | 21953 | n
COc1ccc(C(=O)Nc2c(Cl)cc(Cl)cc2C(=O)NCCN2CCOCC2)cc1 | n | u | n | 21881 | n
COC(=O)Nc1ccc(OC)c(OC)c1 | n | n | n | n | n
CCN1C[C@@H]2[C@@H]3C(=O)N(C)C(=O)[C@@H]3[C@](CC)(C1=O)N2C(=O)c1ccccc1 | n | n | n | n | n
COc1ccccc1N(CC(=O)Nc1ccc(S(=O)(=O)N2CCCCC2)cc1)S(C)(=O)=O | n | u | n | 22900 | n
COC(=O)c1ccc(N2CCN(C)CC2)c(NC(=O)c2cccnc2)c1 | n | n | n | n | n
Cc1cc(S(=O)(=O)NCC(C)C)ccc1OCC(=O)NCc1ccccn1 | n | n | n | 21787 | n

Assay outcomes (PubChem BioAssay)
